Test [1] in a line: small molecules captured by biotinylated probe aFSTL3 – biochemical, small-molecule microarray, fluorescence 635/667, stem cell growth factor project, primary screen (AID 1064).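 Further: measures binding of the biotinylated anti-FSTL3 antibody to printed compounds.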 Particulars: higher = more signal.
A short description of test [2]: binders from COS7 lysate, DM2A8 probe, primary screen, torsin A project, cell lysate, small-molecule microarray, fluorescence 635/667 (AID 1065). As to conditions: higher = more signal, COS7 lysate expressing mutant human TOR1A.
A short description of test [3]: small molecules captured by biotinylated probe aFGF2 – biochemical, small-molecule microarray, fluorescence 635/667, stem cell growth factor project, primary screen (AID 1067).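 Further: measures binding of biotinylated aFGF2 protein to printed compounds on slides; z-score merges feature fluorescence and signal-to-noise across triplicate slides.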 Particulars: higher = more signal.
Test [4] is described as follows: small molecules captured by biotinylated probe aFGF10 – biochemical, small-molecule microarray, fluorescence 635/667, stem cell growth factor project, primary screen (AID 1071).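 Further: score merges 667 nm spot intensity and signal to noise from triplicate slides.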 As to conditions: higher = more signal.
Test [5] has as its target Neurogenic locus notch homolog protein 2 (Homo sapiens) (UniProt Q04721). Description: small molecules binding Notch2 protein – biochemical, small-molecule microarray, 635 nm fluorescence, stem cell growth factors, primary screen (AID 1073). Particulars: higher = more signal.
For test [6], the target named is Pro-neuregulin-1, membrane-bound isoform (Homo sapiens) (UniProt Q02297). Briefly: small molecules binding neuregulin-1 protein – biochemical, small-molecule microarray, fluorescence 635/667, psychiatric disease protein project, primary screen (AID 1075).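 Further: score combines 667 nm spot fluorescence with signal to noise.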 As to conditions: NRG1 binding, 635 nm fluorescence, higher = more signal.
Chain of Pro-neuregulin-1, membrane-bound isoform (Homo sapiens) (Q02297 whole entry, looked up, the tested form may be a part, canonical isoform): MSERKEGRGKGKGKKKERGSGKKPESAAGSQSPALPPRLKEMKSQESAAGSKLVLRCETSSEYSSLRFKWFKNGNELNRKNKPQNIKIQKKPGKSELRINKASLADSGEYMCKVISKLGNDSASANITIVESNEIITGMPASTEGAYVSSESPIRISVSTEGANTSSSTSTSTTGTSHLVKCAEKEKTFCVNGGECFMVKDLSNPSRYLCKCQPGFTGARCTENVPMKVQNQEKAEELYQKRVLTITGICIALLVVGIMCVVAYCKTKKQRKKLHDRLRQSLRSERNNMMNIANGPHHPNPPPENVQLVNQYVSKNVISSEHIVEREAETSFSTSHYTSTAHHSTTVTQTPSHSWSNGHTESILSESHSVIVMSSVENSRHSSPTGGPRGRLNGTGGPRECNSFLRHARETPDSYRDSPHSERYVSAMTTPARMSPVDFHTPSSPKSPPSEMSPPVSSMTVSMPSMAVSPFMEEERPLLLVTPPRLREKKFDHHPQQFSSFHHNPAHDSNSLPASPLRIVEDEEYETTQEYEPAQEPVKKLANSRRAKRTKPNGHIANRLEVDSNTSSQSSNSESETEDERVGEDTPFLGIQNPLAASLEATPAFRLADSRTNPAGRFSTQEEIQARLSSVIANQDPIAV
For test [7], the system named is Neuregulin-1 EGF-like domain. Briefly: small molecules binding NRG1 EGF domain – biochemical, small-molecule microarray, 635 nm fluorescence, primary screen (AID 1081).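 Further: binding of the protein to compounds printed on small-molecule microarray slides.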 As to conditions: higher = more signal.
Test [8] can be described thus: FRG1 expression reporter modulators in myotubes – cell-based, C2C12 myotubes, firefly/Renilla luciferase, luminescence, FRG1 inhibition for FSHD, primary screen (AID 1084). As to conditions: FRG1 promoter luciferase, higher = more signal, called active from +8 up or from −8 down.
A short description of test [9]: small molecules captured by biotinylated probe aFST – biochemical, small-molecule microarray, fluorescence 635/667, stem cell growth factor project, primary screen (AID 1086).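 Further: score merges 667 nm fluorescence with signal-to-noise of each printed compound spot.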 As to conditions: higher = more signal.
The nature of test [10]: binders of probe aHhip on microarray, primary screen, stem cell growth factor project, biochemical, small-molecule microarray, fluorescence 635/667 (AID 1087).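 Further: score merges spot fluorescence at 667nm with spot signal to noise ratio.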 Particulars: higher = more signal.
Test [11] relates to PRMT1 (protein arginine N-methyltransferase 1). Briefly: small molecules binding arginine methyltransferase PRMT1 – biochemical, small-molecule microarray, 635 nm fluorescence, primary screen (AID 1088).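 Further: binding of Prmt1 protein to compounds spotted on small-molecule microarray slides.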 As to conditions: higher = more signal.
Test [12] can be described thus: growth effects on S. cerevisiae YJM789 – YJM789 clinical isolate, OD600, 24 h, basal, primary screen (AID 1089).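 Further: growth of clinical yeast isolate S. cerevisiae YJM 789 seeded 1000 cells per well; test concentration not given here.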 Particulars: higher = more signal, called active from +8 up or from −8 down.
Test [13] can be described thus: S. pombe growth modifiers, basal conditions – strain 972, OD600, 24 h, no modulator, primary screen (AID 1090).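 Further: basal condition with compound alone and no growth modifier present; test concentration not given here.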 As to conditions: S. pombe 972 growth, higher = more signal, called active from +8 up or from −8 down.
A short description of test [14]: budding yeast growth modifiers under rapamycin – strain BY4716, OD600, 96 h, primary screen (AID 1091). Further: test concentration not given here. Particulars: S. cerevisiae BY4716 + rapamycin, higher = more signal, called active from +8 up or from −8 down.
In test [15] the target is Torsin-1A-interacting protein 2 (Homo sapiens) (UniProt Q8NFQ8). Description: small molecules binding lysate-expressed LULL1 – cell lysate, human LULL1 lysate, 635/667 nm fluorescence, primary screen (AID 1092).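 Further: probe is lysate of COS7 cells overexpressing human LULL1; score merges per-feature 667 nm fluorescence with signal-to-noise.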 As to conditions: small-molecule microarray, hLULL1 lysate binding, 635 nm fluorescence; higher = more signal.
Chain of Torsin-1A-interacting protein 2 (Homo sapiens) (Q8NFQ8 whole entry, looked up): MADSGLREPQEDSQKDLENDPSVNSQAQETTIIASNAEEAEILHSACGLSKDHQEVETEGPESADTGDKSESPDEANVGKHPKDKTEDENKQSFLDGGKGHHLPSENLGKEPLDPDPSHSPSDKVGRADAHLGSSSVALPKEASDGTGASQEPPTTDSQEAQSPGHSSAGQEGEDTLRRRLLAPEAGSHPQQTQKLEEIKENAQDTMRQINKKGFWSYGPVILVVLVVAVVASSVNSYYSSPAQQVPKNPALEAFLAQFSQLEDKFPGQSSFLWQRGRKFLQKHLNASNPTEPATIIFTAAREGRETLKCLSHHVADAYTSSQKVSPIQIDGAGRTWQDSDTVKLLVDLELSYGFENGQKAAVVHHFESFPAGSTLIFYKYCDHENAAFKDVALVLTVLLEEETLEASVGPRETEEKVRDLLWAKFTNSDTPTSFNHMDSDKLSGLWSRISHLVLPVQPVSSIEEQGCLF
Test [16] in a line: optical density change of DRC41 E. coli – strain DRC41, OD650, 24 h, E. coli filamentation project, primary screen (AID 1093).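 Further: MC1000 strain lacking acrAB efflux and sulA so SOS filamentation is blocked; test concentration not given here.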 Particulars: E. coli DRC41 growth, higher = more signal, called active from +8 up or from −8 down.
The nature of test [17]: probe aLefty2 binding to arrayed compounds – biochemical, biotinylated probe, 635/667 nm fluorescence, primary screen (AID 1094).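 Further: score merges spot fluorescence near 667 nm with spot signal-to-noise ratio.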 As to conditions: small-molecule microarray, higher = more signal.
Test [18] deals with Noggin (protein binding on small-molecule microarray). Description: small molecules binding Noggin protein – biochemical, 635/667 nm fluorescence, primary screen (AID 1095).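 Further: score merges 667 nm feature fluorescence with signal to noise over triplicate slides.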 As to conditions: 635 nm fluorescence, higher = more signal.
For test [19], the target named is Neurogenic locus notch homolog protein 3 (Homo sapiens) (UniProt Q9UM47). Description: small molecules binding NOTCH3 protein – biochemical, 635/667 nm fluorescence, primary screen (AID 1096). As to conditions: small-molecule microarray, 635 nm fluorescence, higher = more signal.
Chain of Neurogenic locus notch homolog protein 3 (Homo sapiens) (Q9UM47 whole entry, looked up): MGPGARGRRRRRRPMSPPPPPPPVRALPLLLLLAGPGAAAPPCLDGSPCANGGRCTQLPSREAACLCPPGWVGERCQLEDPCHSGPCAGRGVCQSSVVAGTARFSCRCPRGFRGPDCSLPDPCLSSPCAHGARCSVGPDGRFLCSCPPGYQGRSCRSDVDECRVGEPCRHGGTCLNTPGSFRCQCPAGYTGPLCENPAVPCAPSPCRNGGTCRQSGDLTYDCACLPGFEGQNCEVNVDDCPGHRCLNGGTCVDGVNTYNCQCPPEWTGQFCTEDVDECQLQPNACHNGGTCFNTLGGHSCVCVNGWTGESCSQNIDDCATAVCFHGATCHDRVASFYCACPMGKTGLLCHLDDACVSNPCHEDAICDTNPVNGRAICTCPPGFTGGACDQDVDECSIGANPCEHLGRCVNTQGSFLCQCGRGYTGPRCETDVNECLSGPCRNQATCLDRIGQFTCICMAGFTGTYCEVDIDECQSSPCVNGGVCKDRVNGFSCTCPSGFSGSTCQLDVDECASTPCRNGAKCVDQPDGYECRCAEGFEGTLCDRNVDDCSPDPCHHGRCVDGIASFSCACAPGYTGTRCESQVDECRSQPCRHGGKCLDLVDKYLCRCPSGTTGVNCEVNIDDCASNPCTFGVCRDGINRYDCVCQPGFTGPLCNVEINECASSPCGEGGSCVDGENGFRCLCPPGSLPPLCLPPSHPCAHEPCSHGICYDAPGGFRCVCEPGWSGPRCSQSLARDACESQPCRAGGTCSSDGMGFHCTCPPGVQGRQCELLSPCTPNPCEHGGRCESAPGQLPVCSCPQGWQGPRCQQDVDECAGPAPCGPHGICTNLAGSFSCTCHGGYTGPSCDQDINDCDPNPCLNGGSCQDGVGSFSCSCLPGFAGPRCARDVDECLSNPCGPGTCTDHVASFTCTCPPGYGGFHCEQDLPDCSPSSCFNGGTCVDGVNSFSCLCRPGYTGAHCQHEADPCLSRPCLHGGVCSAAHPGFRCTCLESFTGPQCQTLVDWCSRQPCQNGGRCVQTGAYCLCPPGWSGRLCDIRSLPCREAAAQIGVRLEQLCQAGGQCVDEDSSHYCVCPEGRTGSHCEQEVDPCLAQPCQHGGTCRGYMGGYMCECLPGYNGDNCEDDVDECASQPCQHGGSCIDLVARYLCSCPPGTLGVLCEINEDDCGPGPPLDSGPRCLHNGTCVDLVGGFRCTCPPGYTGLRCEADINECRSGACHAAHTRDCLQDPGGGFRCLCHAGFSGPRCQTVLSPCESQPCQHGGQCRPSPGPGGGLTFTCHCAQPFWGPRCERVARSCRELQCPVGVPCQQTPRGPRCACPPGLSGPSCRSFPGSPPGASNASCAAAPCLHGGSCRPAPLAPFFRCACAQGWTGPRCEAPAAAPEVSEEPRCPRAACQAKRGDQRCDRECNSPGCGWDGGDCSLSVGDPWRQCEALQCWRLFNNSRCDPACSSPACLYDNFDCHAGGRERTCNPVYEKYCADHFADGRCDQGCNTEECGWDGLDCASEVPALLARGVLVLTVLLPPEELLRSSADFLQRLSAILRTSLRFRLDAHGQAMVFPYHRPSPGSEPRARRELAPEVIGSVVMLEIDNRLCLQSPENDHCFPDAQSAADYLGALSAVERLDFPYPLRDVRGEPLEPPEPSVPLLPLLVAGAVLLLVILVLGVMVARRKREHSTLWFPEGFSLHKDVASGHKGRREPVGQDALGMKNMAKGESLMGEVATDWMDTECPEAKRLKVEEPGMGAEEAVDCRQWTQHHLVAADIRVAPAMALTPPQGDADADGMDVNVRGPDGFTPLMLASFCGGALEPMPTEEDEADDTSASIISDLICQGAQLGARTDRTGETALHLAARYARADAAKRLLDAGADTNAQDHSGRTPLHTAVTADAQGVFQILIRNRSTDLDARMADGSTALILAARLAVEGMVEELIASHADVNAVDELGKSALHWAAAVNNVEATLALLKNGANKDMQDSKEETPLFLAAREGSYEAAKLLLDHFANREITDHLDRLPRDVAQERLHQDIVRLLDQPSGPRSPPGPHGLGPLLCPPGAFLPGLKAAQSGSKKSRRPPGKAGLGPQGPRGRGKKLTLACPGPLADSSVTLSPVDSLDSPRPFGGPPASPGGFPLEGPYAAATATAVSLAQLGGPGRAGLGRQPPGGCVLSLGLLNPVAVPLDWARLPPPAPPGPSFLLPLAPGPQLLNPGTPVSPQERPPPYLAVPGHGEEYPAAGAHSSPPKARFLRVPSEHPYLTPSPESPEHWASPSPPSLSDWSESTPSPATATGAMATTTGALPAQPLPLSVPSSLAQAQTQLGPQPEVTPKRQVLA
Test [20] can be described thus: probe aEGFR binding to arrayed compounds – biochemical, biotinylated probe, 635/667 nm fluorescence, primary screen (AID 1097).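 Further: probe is a biotinylated anti-EGFR antibody binding compounds printed on slides; score combines fluorescence near 667 nm and signal to noise of each spot.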 Particulars: small-molecule microarray, higher = more signal.

Each structure is given as a SMILES string. Active and inactive are the calls of the source.

Experimental findings from PubChem BioAssay are described below.

In the case of `CN(C)CCCNC(=O)[C@@]1(C)c2ccccc2C(=O)N(Cc2cc(F)cc(C(F)(F)F)c2)[C@H]1c1ccc(CO)cc1`, the composite z-score in [1] is -0.0117; in test [2], -0.224; in [3] it was -0.144; in [4], -0.681; in test [5], -1.23; in test [6], 1.05. Besides, the composite z-score was -0.164 in [7]; -0.641 in test [9]; -0.132 in test [10]; 0.936 in [11]; 3.12 in test [15]; -0.203 in [17]. The values for the composite z-score in test [18], in test [19] and in test [20] were -0.986, -0.604 and -0.237, respectively. Besides, the z-score is -0.712 (inactive) in test [8]; -1.46 (inactive) in test [12]; -2.05 (inactive) in [13]; -2.02 (inactive) in test [14]; 0.0544 (inactive) in [16].
For `O=C1NCC(=O)N2[C@@H]1C[C@@H](C(=O)O)[C@H]2c1cccc(OCCO)c1`, the composite z-score in test [1] came out at 3.93; in [2], 2.65; in [3], 1.02; in [4], 0.935; in [5] it was 1.82; in [6], 2.97. Besides, the composite z-score in [7] stood at 1.53; in test [9] it was 3.63; in test [10], 3.89; in test [11] it was 1.54; in [15], 4.93; in test [17], 1.81. The figures for the composite z-score in test [18], in [19] and in [20] were 2.31, 1.03 and 1.41, respectively. The z-score in [8] was 3.17 (inactive); in test [12], -0.215 (inactive); in [13], -14.2 (active); in test [14], 0.273 (inactive); in test [16], 0.0664 (inactive).
`CN(C)C(=O)[C@]1(Cc2ccccc2CN=[N+]=[N-])N=C(c2ccc(OCCCO)cc2)O[C@@H]1c1ccccc1CN=[N+]=[N-]`: the composite z-score in test [1] is -0.0551; in test [2], 1.26; in test [3] it was 0.0858; in test [4], 1.18; in test [5], 1.43; in [6], 0.559. Further, the composite z-score was 1.27 in test [7]; 1.64 in [9]; -0.318 in test [10]; 1.56 in test [11]; 3.59 in [15]; 0.0112 in test [17]. Also, the composite z-score in [18] worked out at 1.18; in [19], 1.11; in [20] it was 0.0816. For the same compound, the z-score in test [8] was -1.45 (inactive); in [12], -0.0966 (inactive); in test [13], -0.16 (inactive); in [14], 4.49 (inactive); in [16], -0.255 (inactive).
For `CCOC(=O)C[C@H]1[C@H](OC(=O)c2cc3ccccc3oc2=O)[C@@H](NC(=O)Cc2ccc(OC)cc2)c2cc(OCCCO)ccc2N1C(=O)c1ccccc1`, the composite z-score in [1] is -0.356; in test [2] it was 0.41; in test [3] it was -0.076; in test [4], 0.379; in [5], 0.359; in test [6], 0.199. Besides, the composite z-score in test [7] is 0.385; in test [9], 0.164; in test [10], -0.199; in test [11], 0.242; in test [15] it was 1.08; in [17], -0.139. Further, the composite z-score in test [18] is 0.558; in [19] it was 0.0769; in test [20] it was -0.0174. For the same compound, the z-score was 1.57 (inactive) in test [8]; -0.0987 (inactive) in [12]; -0.507 (inactive) in test [13]; 0.279 (inactive) in test [14]; 0.201 (inactive) in test [16].
With `COc1ccc(COC2OC[C@]3(C)[C@H]4C5=C(CN3C(=O)OC(C)(C)C)[C@H](C)C(CO)C(CO)C5CC[C@@H]24)cc1` (stereo not given in full), the composite z-score in [1] is 0.262; in test [2], 1.27; in [3], -0.0832; in [4], 0.424; in test [5], 1.65; in [6], 1.02. In addition, the composite z-score in test [7] is 0.982; in test [9], 1.98; in [10], -0.069; in [11], 0.482; in test [15], 3.27; in test [17], 0.341. In addition, the composite z-score in [18] is 0.277; in [19], 1.06; in [20], 0.0699. Moreover, the z-score in test [8] is 2.67 (inactive); in test [12], 0.677 (inactive); in test [13], 0.805 (inactive); in test [14], 0.502 (inactive); in test [16], -1.76 (inactive).
As to `COc1ccc([Si](C)(C)[C@@H]2[C@@H](CC(=O)N3Cc4ccccc4C[C@H]3CO)O[C@]3(C(=O)N(C)c4c(Br)cc(C)cc43)[C@H]2C)cc1`, the composite z-score was -0.184 in test [1]; 1.03 in test [2]; -0.083 in [3]; 0.441 in test [4]; 0.557 in [5]; 0.815 in [6]. The composite z-score in test [7] was 1.12; in test [9], 0.16; in [10] it was -0.0672; in [11] it was 1.54; in test [15] it was 1.84; in test [17] it was -0.174. Besides, the composite z-score in test [18] was 1.55; in [19], 1.12; in test [20] it was -0.0409. In addition, the z-score is -3.35 (inactive) in test [8]; -0.069 (inactive) in test [12]; 1.2 (inactive) in test [13]; 2.03 (inactive) in test [14]; 0.064 (inactive) in test [16].
For the compound `COc1ccc([Si](C)(C)[C@H]2[C@H](CCn3cc([C@H](O)c4ccccc4)nn3)O[C@@]3(C(=O)N(Cc4cccc(N5CCOC5=O)c4)c4ccccc43)[C@@H]2C)cc1`, the composite z-score was -0.218 in [1]; 0.071 in [2]; -0.003 in test [3]; 0.29 in test [4]; 0.401 in test [5]; 0.209 in test [6]. For the same compound, the composite z-score in [7] was 1.04; in [9], -0.0127; in test [10], 0.155; in [11], 0.961; in test [15], 0.872; in [17], 0.0342. Also, the values for the composite z-score in test [18], in [19] and in test [20] were 0.827, 1.04 and 0.117, respectively. The z-score in test [8] is -0.955 (inactive); in test [12], -0.0578 (inactive); in test [13] it was 0.947 (inactive); in test [14] it was 1.95 (inactive); in [16] it was -0.565 (inactive).
On to `[N-]=[N+]=Nc1ccccc1C[C@]1(C(N)=O)N=C(c2ccc(OCCCO)cc2)O[C@H]1c1ccccc1`, for which the composite z-score is 0.235 in test [1]; 0.327 in test [2]; 0.0931 in [3]; 0.373 in [4]; 0.361 in test [5]; 1.82 in test [6]. In addition, the composite z-score is 1.22 in test [7]; 0.85 in test [9]; -0.0237 in [10]; 0.203 in test [11]; 3.19 in test [15]; -0.0893 in [17]. Moreover, the figures for the composite z-score in test [18], in test [19] and in test [20] were -0.194, 0.444 and -0.115, respectively. Besides, the z-score in [8] is -3.01 (inactive); in test [12], 0.515 (inactive); in test [13] it was 0.248 (inactive); in test [14] it was 0.143 (inactive); in test [16], 0.104 (inactive).
Take `COc1ccc(CCN2C(=O)[C@@]3(c4ccc([N+](=O)[O-])cc4)CC(=O)N(C4CCCCC4)[C@@H]3c3ccc(CO)cc32)cc1`: the composite z-score in test [1] was -0.126; in test [2], 0.0269; in test [3] it was -0.148; in test [4], -0.0632; in test [5], -0.0731; in test [6], 0.0125. In addition, the composite z-score in test [7] was 1.46; in test [9], -0.135; in test [10] it was -0.0994; in [11], 1.09; in [15], 0.479; in [17], -0.0246. Further, the composite z-score is 0.792 in test [18], 0.441 in test [19] and -0.1 in [20]. In addition, the z-score was 0.912 (inactive) in [8]; -1.82 (inactive) in [12]; 0.701 (inactive) in [13]; -1.83 (inactive) in [14]; 0.483 (inactive) in [16].
